Data as given in PubChem BioAssay (NCATS).
Values without a mark were called inactive. Inconclusive results are not listed. The source made the active and inactive calls. Unless noted, the call rests on the fitted dose curve; in most records, active means well fitted curve in the direction sought with a large enough effect; inconclusive means small, poorly fitted or top-dose-only effect, or another doubt; inactive means no such curve, though single readings can be large; an effect the other way counts as inactive or inconclusive.

Legend:
[1] = target: Lysosomal acid glucosylceramidase (Homo sapiens) (UniProt P04062); assay: Glucocerebrosidase-p2 (AID 348; in the data active means potency below about 10 µM; further: potency means the concentration at half of the fitted maximal effect); details: purified GBA, blue fluorogenic substrate, 40 min
Outline: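 Compounds titrated from 0.6 nM upwards against 0.2 nM enzyme in pH 5.9 citric acid/KH2PO4, taurocholate, tween-20; blue fluorogenic substrate 80 uM, 40 min room temperature, stopped and read Ex 365/Em 440 for AC50.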

[2] = NFAT Signaling Pathway (AID 444; active means well fitted curve in either direction with a large enough effect, not every such curve was filed as active;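 further: carbachol stimulus at about its EC50 of 1 µM final; on the % scale 0 is the no-effect control and ±100 the full control effect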); details: Jurkat NFAT-bla M1, carbachol, beta-lactamase ratio, 5 h; at 7.69 µM (top of the series) unless noted
Outline: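 Jurkat cells with NFAT-driven β-lactamase reporter and co-expressed M1 receptor, stimulated with carbachol (final 1 uM, ~EC50), compound titration, 5 h at 37 °C. CCF4 loaded 1 h at RT; 460/530 nm ratio gave %activity and AC50.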

[3] = Stat Signaling Pathway (AID 446; active means well fitted curve in either direction with a large enough effect, not every such curve was filed as active;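 further: ME-180 cervical cancer cells given 40 pM IL-6 alongside compound; SIE-controlled beta-lactamase reporter measured as 460/530 nm FRET emission ratio; on the % scale 0 is the no-effect control and ±100 the full control effect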); details: ME-180 SIE beta-lactamase reporter, IL-6 stimulated, 5 h; at 7.69 µM (top of the series) unless noted
Outline: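 Screening format detects activators and inhibitors alike: ME-180 SIE-bla cells stimulated at 40 pM IL-6 for 5 hrs with compound, then dual-emission beta-lactamase read at 405 nm excitation.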

[4] = target: Glucocorticoid receptor (Homo sapiens) (UniProt P04150); assay: GR-GFP Redistribution (AID 450;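 active means compounds whose dose series gives a full or clear partial fitted curve of increased nuclear translocation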; further: potency means the concentration at half of the fitted maximal effect); details: U2OS GR-GFP nuclear translocation, laser cytometry, 2 h
[5] = target: Glucocorticoid receptor (Homo sapiens) (UniProt P04150); assay: GR-EFC Redistribution (AID 451; calls by dose curve; further: potency means the concentration at half of the fitted maximal effect); details: CHO-K1 GR-EFC translocation, beta-gal luminescence, 2 h
Outline: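 CHO-K1 cells expressing nuclear EA and GR-ED fragments of b-gal; compounds titrated up to 46 uM final, 2 h at 37 C. GR nuclear translocation read as complemented b-gal luminescence after 1 h RT detection.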

[6] = target: Mitogen-activated protein kinase 10 (Mus musculus) (UniProt Q61831); assay: JNK3 AlphaScreen Assay (AID 530; active means well fitted curve in either direction with a large enough effect, not every such curve was filed as active;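 further: kinase came from lysate of stimulated human HepG2 cells; signal reports phosphorylation of biotinylated GST-cJun 1-79 at Ser73 with 10 µM ATP; on the % scale 0 is the no-effect control and ±100 the full control effect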); details: JNK3 lysate, c-Jun phosphorylation; series mostly up to 57.1 µM
Outline: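 qHTS format: compounds tested as titrations against IL-1beta/TNF-alpha-activated HepG2 lysate JNK3 with biotin-GST-cJun substrate and 10 uM ATP at room temperature. Loss of anti-phospho-cJun AlphaScreen signal indicates inhibition.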

[7] = target: 3',5'-cyclic-AMP phosphodiesterase 4B (Homo sapiens) (UniProt Q07343); assay: qHTS Assay for Inhibitors of PDE-IV (AID 607; active means well fitted activation curve with a large enough effect in the main read-out, with a control signal flat, not every such curve was filed as active; further: % of control where 0% means no effect); details: HEK293 ACTOne CNG channel cells, membrane potential fluorescence; series mostly up to 22.9 µM
Outline: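 The readout is membrane depolarisation from a cAMP-sensing CNG channel, detected with a potential dye at ex 535/em 590. Cells were HEK293-derived (endogenous PDE-IV) at 1000 cells/well, titrated up to 22.9 uM final.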

[8] = target: Dual specificity protein kinase CLK4 (Homo sapiens) (UniProt Q9HAZ1); assay: qHTS Assay for Inhibitors of CDC-like Kinase 4 (Kinase-Glo Assay) (AID 1770); details: recombinant Clk4, Kinase-Glo ATP depletion luminescence; series mostly up to 66.7 µM; further: nearly all actives have a fitted effect of over 65% in size; further: potency means the concentration at half of the fitted maximal effect
Outline: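 Luminescent ATP-depletion read-out (Kinase-Glo) after 4.5 h room-temperature reaction of Clk4 (25 nM final) with RS peptide (100 uM) and ATP (1 uM), pH 7.5 Tris buffer with MgCl2 and DTT.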

[9] = target: Dual specificity protein kinase CLK4 (Homo sapiens) (UniProt Q9HAZ1); assay: qHTS Assay for Inhibitors of CDC-like Kinase 4 (ADP-FP Assay) (AID 1795); details: Transcreener ADP fluorescence polarization; series mostly up to 50 µM; further: nearly all actives have a fitted effect of over 60% in size; further: potency means the concentration at half of the fitted maximal effect
Outline: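 Kinase activity was measured as ADP production using Transcreener orange tracer (4 nM) and ADP antibody (1 ug/mL) fluorescence polarization, with ADP calculated from a calibration curve. The 1 h reaction contained 6.25 nM Clk4, 1 uM ATP and 100 uM RS peptide at pH 7.5 with Mg2+.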

[10] = target: Ubiquitin carboxyl-terminal hydrolase 1 (Homo sapiens) (UniProt O94782); assay: Inhibitors of USP1/UAF1: Pilot qHTS (AID 504865); details: purified USP1/UAF1, Ub-rhodamine cleavage fluorescence; series mostly up to 54.9 µM;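 further: rhodamine fluorescence freed from ubiquitin-rhodamine substrate followed over time; top concentration of the series differs between compounds; on the % scale 0 is the no-effect control and ±100 the full control effect; nearly all actives have a fitted effect of over 35% in size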
Outline: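 Deubiquitinase activity followed as kinetic rhodamine fluorescence release from 150 nM Ub-Rho. 1 nM USP1/UAF1 with compound, after 15 min room-temperature preincubation, in HEPES pH 7.8 buffer containing TCEP, EDTA, BSA and Tween-20.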

[11] = Primary qHTS for small molecule stabilizers of the endoplasmic reticulum resident proteome: Secreted ER Calcium Modulated Protein (SERCaMP) assay (AID 1508630); details: SH-SY5Y GLuc-SERCaMP (Gaussia luciferase released on ER calcium loss) secretion, thapsigargin, luminescence; series mostly up to 38.4 µM; further: on the % scale 0 is the no-effect control and ±100 the full control effect
Outline: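 GLuc-SERCaMP-expressing SH-SY5Y cells, pretreated 16 h with compound, are challenged with thapsigargin to empty ER calcium stores; after 4 h, coelenterazine is added directly to the medium and luminescence is imaged.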

[12] = AP1 Signaling Pathway (AID 357; active means well fitted curve in either direction with a large enough effect, not every such curve was filed as active); details: ME-180 AP-1-bla reporter, EGF-induced, beta-lactamase ratio, 5 h; at 7.69 µM (top of the series) unless noted
Outline: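 Cells are seeded overnight, exposed to compound titrations and an EC50 level of EGF for 5 hours at 37 °C, then loaded with CCF4 dye for 2.5 hours. Beta-lactamase activity under the AP-1 element is read as a blue/green ratio.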

[13] = target: Cytochrome P450 1A2 (Homo sapiens) (UniProt P05177); assay: p450-cyp1a2 (AID 410; calls by dose curve; further: potency means the concentration at half of the fitted maximal effect); details: recombinant CYP1A2, luciferin-ME demethylation, luminescence; series mostly up to 57 µM
Outline: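 Inhibition was calculated relative to 57 uM furafylline (full inhibition). The reaction used human CYP1A2 at 20nM with Luciferin-ME at its Km, 100uM, driven by an NADPH-regenerating system for 60 min at room temperature.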

[14] = target: Cytochrome P450 3A4 (Homo sapiens) (UniProt P08684); assay: qHTS Assay for Inhibitors and Substrates of Cytochrome P450 3A4 (AID 884); details: recombinant CYP3A4, Luciferin-PPXE luminescence; series mostly up to 57.1 µM; further: potency means the concentration at half of the fitted maximal effect; nearly all actives have a fitted effect of over 50% in size
Outline: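 20 nM human CYP3A4 with 25 uM Luciferin-PPXE (at KM) in 200 mM KPO4, preincubated 10 min with compound; NADPH regeneration started a 60 min RT reaction. Luciferin detected by luminescence, normalized to 57 uM ketoconazole as full inhibition.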

[15] = target: Cytochrome P450 3A4 (Homo sapiens) (UniProt P08684); assay: qHTS Assay for Activators of Cytochrome P450 3A4 (AID 885); details: recombinant CYP3A4, Luciferin-PPXE luminescence, 60 min; series mostly up to 57.1 µM; further: nearly all actives have a fitted effect of over 65% in size
Outline: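 Steps: enzyme/substrate mix dispensed; compound added, 10 min RT; NADPH regeneration solution added, 60 min RT; luciferin detection buffer stops reaction; 20 min later luminescence measured.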

[16] = target: Cytochrome P450 2C19 (Homo sapiens) (UniProt P33261); assay: qHTS Assay for Inhibitors and Substrates of Cytochrome P450 2C19 (AID 899); details: recombinant CYP2C19, luciferin-H EGE luminescence; series mostly up to 57.1 µM; further: potency means the concentration at half of the fitted maximal effect; nearly all actives have a fitted effect of over 60% in size
Outline: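 Luminescent read-out of luciferin formed from Luciferin-H EGE (10uM, equal to KM). Enzyme 5nM in 50mM KPO4; compound added, 10 min at 37C, then NADPH regenerating system for 60 min at 37C. Full inhibition defined by 57uM ketoconazole.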

[17] = target: Cytochrome P450 2C9 (Homo sapiens) (UniProt P11712); assay: qHTS Assay for Inhibitors and Substrates of Cytochrome P450 2C9 (AID 883); details: recombinant CYP2C9, luciferin-H luminescence, 60 min; series mostly up to 57.1 µM; further: on the % scale 0 is the no-effect control and ±100 the full control effect; nearly all actives have a fitted effect of over 60% in size
Outline: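 10nM CYP2C9 + 100uM Luciferin-H (=KM), 25mM KPO4; cpd 10 min 37C; NADPH regen, 60 min 37C; stop/detect with P450 Glo-Buffer 20 min; luminescence. Norm. to 57uM sulphaphenazole as full inhibition.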

[18] = target: Cytochrome P450 2D6 (Homo sapiens) (UniProt P10635); assay: qHTS Assay for Inhibitors and Substrates of Cytochrome P450 2D6 (AID 891); details: recombinant CYP2D6, luciferin-ME EGE luminescence; series mostly up to 57.1 µM; further: potency means the concentration at half of the fitted maximal effect; nearly all actives have a fitted effect of over 60% in size
Outline: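 Human CYP2D6 (5 nM) with 30 uM Luciferin-ME EGE (at Km) in 100 mM KPO4, compound preincubated 10 min, then NADPH regeneration system for 60 min at room temperature. Luciferin read by luminescence; normalized to 1.43 uM quinidine.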

[19] = qHTS Assay for Identification of Small Molecule Agonists for Hypoxia Response Element Signaling Pathway (AID 914; active means well fitted activation curve with a large enough effect in the signal ratio, with a control signal flat, not every such curve was filed as active; the % refers to the signal ratio; further: % of control where 0% means no effect); details: ME-180 (cervical carcinoma) HRE-bla reporter, beta-lactamase ratio, CoCl2, 17 h; activation: hits give high values
Outline: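 HRE-bla ME-180 cells, overnight plating in Opti-MEM with 0.5% dialyzed FBS; cpd titration + EC50 CoCl2, 17 h, 37 degrees Celsius; CCF4 2.5 h RT; 460/530 nm ratio; AC50.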

3',5'-cyclic-AMP phosphodiesterase 4B (Homo sapiens), sequence (Q07343 whole entry, looked up): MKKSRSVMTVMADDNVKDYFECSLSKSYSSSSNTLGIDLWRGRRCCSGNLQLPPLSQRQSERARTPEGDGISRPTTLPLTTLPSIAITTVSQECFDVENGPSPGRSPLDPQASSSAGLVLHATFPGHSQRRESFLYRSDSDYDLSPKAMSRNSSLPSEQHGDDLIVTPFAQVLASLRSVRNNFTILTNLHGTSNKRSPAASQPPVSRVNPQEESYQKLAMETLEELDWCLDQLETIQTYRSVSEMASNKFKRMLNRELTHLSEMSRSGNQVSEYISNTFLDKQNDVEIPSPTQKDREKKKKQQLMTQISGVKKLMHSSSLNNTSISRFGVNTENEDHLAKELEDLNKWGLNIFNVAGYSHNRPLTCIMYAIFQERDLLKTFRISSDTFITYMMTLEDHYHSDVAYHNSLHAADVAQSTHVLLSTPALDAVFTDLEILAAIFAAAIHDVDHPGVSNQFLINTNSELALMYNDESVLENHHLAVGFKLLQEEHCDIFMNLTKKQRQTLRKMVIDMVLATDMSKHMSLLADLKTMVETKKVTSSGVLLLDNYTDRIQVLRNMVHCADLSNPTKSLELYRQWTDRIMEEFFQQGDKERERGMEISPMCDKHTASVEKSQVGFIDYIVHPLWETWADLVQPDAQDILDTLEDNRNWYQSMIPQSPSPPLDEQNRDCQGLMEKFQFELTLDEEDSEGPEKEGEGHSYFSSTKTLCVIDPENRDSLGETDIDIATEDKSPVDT
Dual specificity protein kinase CLK4 (Homo sapiens), sequence (Q9HAZ1 whole entry, looked up): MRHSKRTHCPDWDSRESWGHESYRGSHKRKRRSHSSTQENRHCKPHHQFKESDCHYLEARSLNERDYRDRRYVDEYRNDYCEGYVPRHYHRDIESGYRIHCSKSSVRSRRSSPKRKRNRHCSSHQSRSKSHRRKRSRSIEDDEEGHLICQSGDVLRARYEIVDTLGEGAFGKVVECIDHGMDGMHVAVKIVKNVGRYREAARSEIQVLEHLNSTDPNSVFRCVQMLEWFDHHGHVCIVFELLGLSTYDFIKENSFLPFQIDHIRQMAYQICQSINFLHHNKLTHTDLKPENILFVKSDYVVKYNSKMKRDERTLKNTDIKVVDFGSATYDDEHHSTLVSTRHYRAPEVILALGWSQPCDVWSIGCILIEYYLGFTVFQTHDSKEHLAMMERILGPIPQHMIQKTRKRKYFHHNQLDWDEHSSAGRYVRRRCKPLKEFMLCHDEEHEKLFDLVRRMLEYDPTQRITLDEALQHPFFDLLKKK
Ubiquitin carboxyl-terminal hydrolase 1 (Homo sapiens), sequence (O94782 whole entry, looked up): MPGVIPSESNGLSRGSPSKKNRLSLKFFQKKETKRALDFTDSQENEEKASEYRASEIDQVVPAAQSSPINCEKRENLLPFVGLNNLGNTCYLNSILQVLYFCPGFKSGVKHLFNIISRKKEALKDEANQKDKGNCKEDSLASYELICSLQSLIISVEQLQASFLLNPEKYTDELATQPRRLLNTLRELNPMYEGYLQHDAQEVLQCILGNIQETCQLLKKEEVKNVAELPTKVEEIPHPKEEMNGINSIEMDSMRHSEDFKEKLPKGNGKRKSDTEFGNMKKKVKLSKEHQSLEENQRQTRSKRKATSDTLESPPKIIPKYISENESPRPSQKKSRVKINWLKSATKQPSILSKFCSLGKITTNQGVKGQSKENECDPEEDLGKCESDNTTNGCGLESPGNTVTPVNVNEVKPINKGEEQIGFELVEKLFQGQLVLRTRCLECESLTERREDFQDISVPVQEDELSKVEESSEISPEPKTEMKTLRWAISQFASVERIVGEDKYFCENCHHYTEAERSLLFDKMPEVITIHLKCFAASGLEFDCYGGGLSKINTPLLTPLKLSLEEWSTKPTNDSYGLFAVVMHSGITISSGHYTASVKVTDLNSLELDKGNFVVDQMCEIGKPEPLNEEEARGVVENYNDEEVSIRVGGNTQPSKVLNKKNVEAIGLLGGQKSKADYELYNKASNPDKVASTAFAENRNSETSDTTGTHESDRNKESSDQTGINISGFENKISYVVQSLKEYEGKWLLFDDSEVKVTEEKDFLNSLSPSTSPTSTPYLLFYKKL
Lysosomal acid glucosylceramidase (Homo sapiens), sequence (P04062 whole entry, looked up): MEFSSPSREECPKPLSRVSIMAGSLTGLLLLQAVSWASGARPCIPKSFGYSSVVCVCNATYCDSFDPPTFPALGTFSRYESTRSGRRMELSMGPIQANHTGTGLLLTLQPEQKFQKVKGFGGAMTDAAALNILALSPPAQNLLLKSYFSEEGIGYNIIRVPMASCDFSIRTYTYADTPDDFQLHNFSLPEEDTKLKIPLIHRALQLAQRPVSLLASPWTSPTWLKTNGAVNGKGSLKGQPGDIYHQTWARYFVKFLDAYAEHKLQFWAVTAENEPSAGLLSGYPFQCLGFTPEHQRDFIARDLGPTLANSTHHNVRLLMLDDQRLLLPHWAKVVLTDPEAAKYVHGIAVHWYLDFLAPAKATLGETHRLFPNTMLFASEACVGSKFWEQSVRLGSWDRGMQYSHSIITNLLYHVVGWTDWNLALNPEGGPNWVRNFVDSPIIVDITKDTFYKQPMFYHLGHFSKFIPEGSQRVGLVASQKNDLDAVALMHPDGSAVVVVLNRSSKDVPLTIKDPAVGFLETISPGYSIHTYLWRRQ
Cytochrome P450 1A2 (Homo sapiens), sequence (P05177 whole entry, looked up): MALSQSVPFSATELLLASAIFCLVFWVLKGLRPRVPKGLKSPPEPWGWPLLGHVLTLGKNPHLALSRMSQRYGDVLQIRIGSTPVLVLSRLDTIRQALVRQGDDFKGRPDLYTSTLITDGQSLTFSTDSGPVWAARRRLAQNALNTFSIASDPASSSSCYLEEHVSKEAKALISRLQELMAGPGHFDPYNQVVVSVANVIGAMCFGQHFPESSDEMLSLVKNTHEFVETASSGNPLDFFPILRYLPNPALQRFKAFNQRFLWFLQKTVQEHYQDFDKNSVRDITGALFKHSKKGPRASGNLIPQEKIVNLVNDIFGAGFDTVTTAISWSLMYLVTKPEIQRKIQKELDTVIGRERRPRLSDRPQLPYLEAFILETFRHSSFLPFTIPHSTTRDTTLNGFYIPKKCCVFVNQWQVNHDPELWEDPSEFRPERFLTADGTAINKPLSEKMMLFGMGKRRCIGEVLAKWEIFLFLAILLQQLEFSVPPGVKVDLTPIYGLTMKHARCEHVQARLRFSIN
Glucocorticoid receptor (Homo sapiens), sequence (P04150 whole entry, looked up, the tested form may be a part): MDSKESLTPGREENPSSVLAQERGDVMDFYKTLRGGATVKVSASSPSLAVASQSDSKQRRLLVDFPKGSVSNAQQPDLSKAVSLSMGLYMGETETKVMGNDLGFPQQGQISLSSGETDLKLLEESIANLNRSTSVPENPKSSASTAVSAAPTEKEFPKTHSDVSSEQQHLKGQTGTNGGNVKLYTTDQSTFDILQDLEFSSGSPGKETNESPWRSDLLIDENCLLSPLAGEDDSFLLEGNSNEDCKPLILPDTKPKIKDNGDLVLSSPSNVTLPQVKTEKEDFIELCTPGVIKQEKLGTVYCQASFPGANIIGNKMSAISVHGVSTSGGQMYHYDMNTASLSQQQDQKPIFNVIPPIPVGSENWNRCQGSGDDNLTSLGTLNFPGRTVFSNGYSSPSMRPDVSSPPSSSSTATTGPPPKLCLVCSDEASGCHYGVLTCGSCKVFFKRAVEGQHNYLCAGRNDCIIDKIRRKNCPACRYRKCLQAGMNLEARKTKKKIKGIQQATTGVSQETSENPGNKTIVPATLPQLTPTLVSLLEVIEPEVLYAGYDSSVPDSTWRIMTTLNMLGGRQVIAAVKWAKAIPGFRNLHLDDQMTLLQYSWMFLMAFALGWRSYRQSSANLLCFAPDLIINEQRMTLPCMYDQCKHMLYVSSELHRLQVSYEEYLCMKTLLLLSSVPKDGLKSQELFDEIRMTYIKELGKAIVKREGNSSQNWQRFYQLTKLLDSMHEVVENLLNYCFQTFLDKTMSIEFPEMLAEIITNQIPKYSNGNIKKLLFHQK
Cytochrome P450 3A4 (Homo sapiens), sequence (P08684 whole entry, looked up): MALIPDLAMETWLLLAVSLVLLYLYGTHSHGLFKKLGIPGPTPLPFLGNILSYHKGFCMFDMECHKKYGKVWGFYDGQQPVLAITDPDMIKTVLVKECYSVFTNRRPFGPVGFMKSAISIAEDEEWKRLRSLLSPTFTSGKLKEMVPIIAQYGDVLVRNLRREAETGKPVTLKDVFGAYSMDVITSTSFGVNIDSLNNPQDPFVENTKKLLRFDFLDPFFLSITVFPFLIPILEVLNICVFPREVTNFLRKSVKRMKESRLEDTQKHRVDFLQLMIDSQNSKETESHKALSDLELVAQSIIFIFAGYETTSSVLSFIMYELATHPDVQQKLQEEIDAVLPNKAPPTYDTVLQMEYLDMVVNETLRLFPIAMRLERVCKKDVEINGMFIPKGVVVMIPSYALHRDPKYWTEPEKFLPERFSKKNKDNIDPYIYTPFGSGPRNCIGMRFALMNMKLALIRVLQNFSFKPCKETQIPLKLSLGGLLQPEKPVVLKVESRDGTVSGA
Cytochrome P450 2C19 (Homo sapiens), sequence (P33261 whole entry, looked up): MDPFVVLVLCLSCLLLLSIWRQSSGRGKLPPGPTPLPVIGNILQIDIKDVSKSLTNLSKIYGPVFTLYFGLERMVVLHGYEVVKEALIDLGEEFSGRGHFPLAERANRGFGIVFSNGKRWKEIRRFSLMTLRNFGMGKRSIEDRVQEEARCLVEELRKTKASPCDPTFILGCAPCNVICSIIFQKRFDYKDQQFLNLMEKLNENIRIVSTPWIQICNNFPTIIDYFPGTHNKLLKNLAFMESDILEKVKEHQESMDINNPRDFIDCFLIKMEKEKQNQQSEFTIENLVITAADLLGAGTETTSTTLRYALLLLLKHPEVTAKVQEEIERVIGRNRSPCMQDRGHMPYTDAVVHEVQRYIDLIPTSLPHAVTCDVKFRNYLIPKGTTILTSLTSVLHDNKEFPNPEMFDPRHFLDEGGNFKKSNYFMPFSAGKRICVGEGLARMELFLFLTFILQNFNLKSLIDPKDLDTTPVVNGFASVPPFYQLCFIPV

Row | Compound | Potency [1] | activity change, negative = inhibition [2] | activity, negative = inhibition [3] | Potency [4] | Potency [5] | Potency [6] | Potency [7] | Potency [8] | Potency [9] | Potency [10] | outcome [11] | activity change, negative = inhibition [12] | Potency [13] | Potency [14] | Potency [15] | Potency [16] | Potency [17] | Potency [18] | activation [19]
1 | CS(=O)(=O)Nc1cccc(-c2nccc(NCc3cccs3)n2)c1 | > 11.4 µM | 14.7% | -12.9% | > 46 µM | > 46 µM | inactive | inactive | 28.2 µM (active) | inactive | inactive | inactive | – | – | – | – | – | – | – | –
2 | Cc1cnc(CNc2ncncc2-c2ccoc2)cn1 | > 11.4 µM | -1.22% | 3.39% | > 46 µM | > 46 µM | inactive | inactive | inactive | – | inactive | inactive | 0.489% | 12.6 µM (active) | 2 µM (active) | inactive | – | – | – | –
3 | Cc1noc(C)c1-c1nc(N(C)Cc2ccco2)c2ccccc2n1 | > 11.4 µM | – | -25.7% | > 46 µM | > 46 µM | – | inactive | 28.2 µM (active) | inactive | inactive | inactive | -1.42% | – | – | – | – | – | – | –
4 | Cc1noc(C)c1-c1cncnc1Nc1ccccc1 | > 2.29 µM | 11.7% | 10.3% | > 46 µM | > 46 µM | inactive | inactive | inactive | inactive | inactive | inactive | 13.6% | – | 3.16 µM (active) | inactive | – | – | – | –
5 | Cn1c(=O)c(-c2ccc(F)c(F)c2)nc2cncnc21 | > 11.4 µM | -5.02% | -7.37% | > 9.22 µM | > 46 µM | inactive | inactive | inactive | – | inactive | inactive | 10% | 0.158 µM (active) | – | inactive | – | – | – | –
6 | COCCn1c(=O)c(-c2cc(F)cc(F)c2)nc2cncnc21 | > 11.4 µM | 1.95% | -7.77% | > 9.22 µM | > 46 µM | inactive | inactive | inactive | inactive | inactive | inactive | – | 2 µM (active) | – | inactive | – | – | – | –
7 | COc1ccc2[nH]cc(CCNc3ccnc(-c4ccc(N(C)C)cc4)n3)c2c1 | – | – | – | > 46 µM | > 46 µM | – | inactive | 15.8 µM (active) | inactive | inactive | inactive | 11.2% | 0.631 µM (active) | 5.01 µM (active) | inactive | 6.31 µM (active) | – | – | –
8 | O=c1c(-c2cc(F)cc(F)c2)nc2cncnc2n1C1CC1 | > 11.4 µM | 2.52% | -11.9% | > 9.22 µM | > 46 µM | inactive | inactive | inactive | – | inactive | inactive | -12% | 1.26 µM (active) | – | inactive | – | inactive | – | –
9 | COc1cccc(-c2nccc(NCc3ccccc3OC)n2)c1 | > 11.4 µM | 11.8% | -8.4% | > 46 µM | > 46 µM | inactive | inactive | 22.4 µM (active) | – | – | inactive | -18.4% | 1.26 µM (active) | 2.51 µM (active) | inactive | 5.01 µM (active) | – | 0.398 µM (active) | –
10 | COc1ccc2[nH]cc(CCNc3ccnc(-c4ccc(C(=O)N(C)C)cc4)n3)c2c1 | > 11.4 µM | -3.74% | -20.4% | > 46 µM | > 46 µM | inactive | inactive | inactive | inactive | inactive | inactive | -14.6% | – | 3.16 µM (active) | inactive | – | – | – | –
11 | c1cncc(-c2cc(-n3ccnc3)ncn2)c1 | > 11.4 µM | 4.07% | 14.8% | > 46 µM | > 46 µM | inactive | inactive | 0.794 µM (active) | 0.501 µM (active) | inactive | inactive | – | 0.1 µM (active) | 1.58 µM (active) | inactive | – | – | – | –
12 | Cn1c(=O)c(-c2cccc(F)c2)nc2cncnc21 | > 11.4 µM | 8.36% | -5.84% | > 9.22 µM | > 46 µM | inactive | inactive | inactive | inactive | inactive | inactive | -15.2% | – | – | inactive | – | – | – | -8.58%
